Measurements reported in PubChem BioAssay (NCI).
Values joined by “and” are separate entries in the source; they are usually repeats but may differ in a detail not shown here. Identical values can stand only once. Compounds without any hit were thinned out: in the full panel of roughly 83,000, 20% have a hit.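 How to read the values: 0–100, growth inhibition (40 = 60% inhibited); 0, no net growth; -100 to 0, cell death (-40 = 40% of starting cells died; -100 = all dead).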 Values without a mark were called inactive. Active and inactive are the calls of the source. Rule for the calls: active = growth percent below 10; inactive = the rest.

Test system: MDA-MB-468 breast
Assay: NCI-60 one-dose screen, 48 h (100 = growth as untreated, 0 = no growth, -100 = all killed)
Settings: 10 µM unless noted

Compound	growth
CC[C@@H]1OC(=O)[C@H](C)[C@@H](O[C@H]2C[C@@](C)(OC)[C@@H](O)[C@H](C)O2)[C@H](C)[C@@H](O[C@@H]2O[C@H](C)C[C@H](N(C)C)[C@H]2O)[C@](C)(O)C[C@@H](C)[C@@H]2N[C@@H](COCCOC)O[C@H]([C@H]2C)[C@]1(C)O	109%
O=C1/C(=C/c2ccccc2)SC(=S)N1CCc1ccc(O)cc1	73.9%
C#Cc1cccc(Nc2nc(Cl)nc3cc(NC(=O)CCl)ccc23)c1	-71% (active)
CNC(=O)c1cc(Oc2ccc3c(c2)sc2nc(-c4ccc(Cl)c(C(F)(F)F)c4)cn23)ccn1	5.6% (active)
O=C(Nc1sc2c(c1C(=O)O)CCCC2)c1cccc(C(F)(F)F)c1	68.2%
Cc1nc2c(-c3cnc(N)nc3)nc(N3CCOCC3)nc2n1C(C)C	-34.6% (active)
Cc1nn(-c2cc(NC3CCC(O)CC3)c3c(=O)[nH]c(CCC(F)(F)F)cc3c2)c2c1C(=O)CC(C)(C)C2 (stereo not drawn)	5.19% (active)
C=C(c1ccc(C(=O)O)c(F)c1)c1cc2c(cc1C)C(C)(C)C=CC2(C)C	93.8%
COc1cc2cc(Oc3ccc(NC(=O)Nc4cccc(C(F)(F)F)c4)cc3)c(C)nc2cc1OCCN1CCOCC1	-3.82% (active)
CCOC(=O)c1nn(-c2ccc(C)cc2)c(=O)c2c(N)c(C#N)c(-c3ccc(OC)cc3)cc12	102%
O=C(N/N=C/c1ccc([N+](=O)[O-])o1)c1ccc(O)cc1	12.8%
Cc1ccc2c(n1)C(=O)C(Oc1ccc(Br)cc1)=CC2=O	91.3%
Cc1ccc(N2C(=O)c3cccc4c(N)c(S(=O)(=O)O)cc(c34)C2=O)cc1	113%
Oc1ccc(CSc2nnc(-c3ccccc3)o2)c2cccnc12	22.9%
O=[N+]([O-])c1cc(Br)c2cccc3c2c1CC3	97.3%
Cc1ccccc1/C=C1\CN(C(=O)OC(C)(C)C)C/C(=C\c2ccccc2C)C1=O	36.7%
O=C1/C(=C/c2ccc(F)c(F)c2)CN(C(=O)C(Cl)Cl)C/C1=C\c1ccc(F)c(F)c1	-58.2% (active)
CCCCC(CCCC)(S(=O)(=O)CC)S(=O)(=O)CC	98.2%
Oc1cccc(Nc2nc(-c3ccccn3)cs2)c1	110%
CCN(CC)CC(=O)Nc1c(C)cc(C(=O)NN)cc1C	107%
COc1ccc(NC(=O)c2sc3nc(C)c(C(=O)c4ccc(OC)cc4)cc3c2N)cc1	13.2%

Compound	growth
COc1cc(/C(=C2/O[C@@H]([C@H]3COC(C)(C)O3)[C@H]3OC(C)(C)O[C@@H]23)c2ccc3c(c2)OCO3)cc(OC)c1OC	69.6%
Cn1cc(-c2csc(-c3c[nH]c4ncccc34)n2)c2cc(Br)cnc21	15.4%
Cn1ccnc1C(=O)/C=C/c1ccc(NC(=O)Nc2ccccc2)cc1	-45.8% (active)
COc1ccc(/C=N/NC(=O)CSc2nc(-c3cnccn3)cc(-c3cccs3)c2C#N)cc1OC	65.3%
COc1ccc(CCNC(=S)NN)cc1OC	128%
Cc1cc(O)c(C(C)(C)C)cc1Sc1cc(C(C)(C)C)c(O)cc1C	67.2%
O=C(CN1CCN(C(=O)c2ccccc2)CC1)Nc1ccccc1SCc1ccccc1	56.4%
COc1c(NC[C@H]2OC(O)[C@H](O)[C@@H](O)[C@@H]2O)c(=O)c1=O (stereo partly drawn)	94.1%
Cn1c(=O)c2nc3c(=O)n(C)c(=O)n(C)c3nc2n(C)c1=O	92.1%
Cc1ccc(N)cc1[N+](=O)[O-]	115%
COc1ccc(-c2cc(-c3cc(OC)c(OC)c(OC)c3)c(C#N)c(N3CCOCC3)n2)cc1O	76.7%
NC(=O)c1n[nH]n2c1nc(=O)c1c3c(sc12)CCCC3	120%
CN(C)c1ccc(/C=N/NC(=O)CSc2nc3sc4c(c3c(=O)n2-c2ccccc2)CCCCC4)cc1	26.2%
COc1cc(-c2cc(-c3ccc(N(C)C)cc3)nc(N3CCC(O)CC3)c2C#N)cc(OC)c1OC	-21.2% (active)
CCC(O)c1ccccc1 (stereo not drawn)	108% and 97.6%
COc1cc(-c2nn(-c3cccc(NC(=O)CCNc4ccc(N5CCOCC5)cc4)c3)cc2-c2ccncc2)ccc1Cl	30.7%
COc1cc(-c2cc3cc(O)ccc3oc2=O)cc(OC)c1OC	106%
COc1cc([C@@H]2c3cc4c(cc3[C@H](O)[C@H]3COC[C@@H]23)OCO4)cc(OC)c1OC	58%
CN1CCN(c2ccc(NC(=O)c3cncnc3Nc3ccc4c(ccn4Cc4cccc(F)c4)c3)cc2)CC1	44.9%
Oc1ccc(C(c2ccc(O)cc2)c2ccc(Br)cn2)cc1	-35.7% (active)
Nc1ncc(C#Cc2cncc(NC(=O)c3cccc(C(F)(F)F)c3)c2)c2cccnc12	92.5%

Compound	growth
O=c1c2ccccc2nc2n1Cc1nc3ccccc3c(=O)n1C2	90.6%
Nc1ncc(-c2cnn(C3CCNCC3)c2)cc1-c1nc2cc(Cl)ccc2o1	-94.3% (active)
C=C1C(=O)O[C@H]2[C@H]1CC/C(COC(=O)c1cccnc1N)=C\CC[C@@]1(C)O[C@@H]21	14.8%
S=c1nc(-c2ccccc2)oc(=NC2CCCCC2)n1C1CCCCC1	-42.1% (active)
O=C1c2cc(Cl)ccc2Oc2cc([N+](=O)[O-])ccc2N1c1ccc(F)cc1F	91.6%
CCOC(=O)c1c2c(n3cccc(F)c13)C(=O)c1ncccc1C2=O	39.6%
O=C1c2cc(Br)ccc2-n2c1nc1cc(Br)ccc1c2=O	76.6%
O=C(NCCc1nccs1)c1cnc2c(S)cccc2c1	16.5%
C=C1C(=O)O[C@H]2[C@H]1CC/C(COC(=O)CCCc1c[nH]c3ccccc13)=C\CC[C@@]1(C)O[C@@H]21	23.1%
C=C(C)C(C(=O)OCC)(C(=O)OCC)C(C)C	109%
COC(=O)c1[nH]nc(OC)c1C1(C(C#N)c2nc3ccccc3s2)CCCc2ccccc21 (stereo not drawn)	98.2%
CC1CN(C2CCCCC2)C(=O)NC1=O (stereo not drawn)	108%
Cn1cc(-c2csc(-c3cn(CCCN4CCOCC4)c4ccc(F)cc34)n2)c2cccnc21	49.3%
COc1ccc2cc(-c3ccc(NC(C)=O)c(=O)o3)ccc2c1	106%
O=C1Cc2cc(CCn3cncn3)c(Cl)cc2N1	35.1%
O=c1c2ccccc2sc2c(NCCN3CCOCC3)nc3ccccc3c12	59.4%
N#Cc1ncc(-c2cc(F)ccc2F)c(NC2CCCCCC2)n1	90.3%
N#CC1=C(N)Oc2c(sc3c(F)cccc23)C1c1ccc([N+](=O)[O-])cc1 (stereo not drawn)	-41.6% (active)
CCNC(=O)Oc1ccc(/C(=C(/C)c2ccc(Cl)cc2)c2ccc(OCCN3CCCCCC3)cc2)cc1	4.44% (active)
CC1(C)CC[C@]2(C(=O)OC(=O)[C@]34CCC(C)(C)C[C@@H]3C3=CC[C@@H]5[C@@]6(C)CCC(=O)C(C)(C)[C@@H]6CC[C@@]5(C)[C@]3(C)CC4)CC[C@]3(C)C(=CC[C@@H]4[C@@]5(C)CCC(=O)C(C)(C)[C@@H]5CC[C@]43C)[C@H]2C1	61.5% [100 µM]
[O-][N+](=Nc1cccc(Cl)c1)c1cccc(Cl)c1	-25% (active)

Compound	growth
O=C1c2ccccc2CCC1(Br)Br	-42.2% (active)
CCN(CC)Cc1c(-c2cccc(OC(F)(F)F)c2)[nH]c2ccc(N3CCCC3)cc2c1=O	93.1%
CC/C=C1/C(=O)C=C[C@@H]1C/C=C\CCCC(=O)O	73.5%
O=NN(CC(=O)NNc1ccccc1)CC(=O)NNc1ccccc1	77.7%
CC(C)(C)c1ccc(C(=O)Nc2nc3ccc(O)cc3s2)cc1	18.6%
Cc1ccc2c(n1)C(=O)C(Cl)=C(Nc1ccc(C(F)(F)F)cc1)C2=O	-48.5% (active)
CNc1cccc2c1C(=O)c1cccc(N)c1C2=O	46.1%
O=C1[C@@H]2Cc3c([nH]c4ccccc34)[C@H](c3c(Cl)cccc3Cl)N2C(=O)CN1C1CCN(Cc2c(F)cccc2F)CC1	102%
NCCC(=O)c1ccc(Cl)cc1	113%
CCOc1cc(F)c([N+](=O)[O-])cc1[N+](=O)[O-]	-35.2% (active)
CCCCCCCC/C=C/CCCCCCCC1=NC(C)(C)CN1C(C)(C)CO	-91.5% (active)
O=C(NC(CSSCC(NC(=O)OCc1ccccc1)C(=O)O)C(=O)O)OCc1ccccc1 (stereo not drawn)	84.5% and 102%
O=C(NC1CCCCC1)C(c1cccs1)N(CCc1ccccc1)C(=O)c1ccco1 (stereo not drawn)	94.1%
O=C1NC(=O)C2C(=O)NC(=O)C1C21CCc2ccccc21 (stereo not drawn)	101%
CC(Sc1nc2ccccc2c(=O)n1CCc1ccc(S(N)(=O)=O)cc1)C(=O)Nc1ccc(Cl)cc1 (stereo not drawn)	84%
O=c1nc2oc3ccc4ccccc4c3cc-2s1	-3.68% (active)
CNC(=O)c1c(NC(=O)c2ccc(C(C)C)cc2)sc2c(CN(C)C)c(O)ccc12	86.3%
C=CC(CC(c1ccccc1)(c1ccccc1)c1ccccc1)N(CC)CC (stereo not drawn)	30.5%
COc1ccc2[nH]c(C(=O)N3CCN(C(=O)OCc4ccc5c(Cl)cc(Cl)c(O)c5n4)CC3)cc2c1	-76.5% (active)
O=C(Nc1ccccc1O)c1ccccc1Nc1ccnc(C(F)(F)F)c1	116%
